In PMC7862700, “An all-to-all approach to the identification of sequence-specific readers for epigenetic DNA modifications on cytosine”:

Legend:
Assay in all cases: DAPPL (digital affinity profiling via proximity ligation, sequencing); 10 mM Tris-HCl pH 7.5, 50 mM NaCl, 1 mM DTT, 4% glycerol, room temperature, 30 min; GST-TFs on glutathione beads, 16-mer random dsDNA library, 0.1% formaldehyde crosslink after washing; high values mean tight binding
Conditions in all cases: protein: recombinant; tags: N-terminal GST; dsDNA, one strand shown
FLI1 = target: T1, FLI1 (Homo sapiens, UniProt Q01543 1-452)
T1 sequence: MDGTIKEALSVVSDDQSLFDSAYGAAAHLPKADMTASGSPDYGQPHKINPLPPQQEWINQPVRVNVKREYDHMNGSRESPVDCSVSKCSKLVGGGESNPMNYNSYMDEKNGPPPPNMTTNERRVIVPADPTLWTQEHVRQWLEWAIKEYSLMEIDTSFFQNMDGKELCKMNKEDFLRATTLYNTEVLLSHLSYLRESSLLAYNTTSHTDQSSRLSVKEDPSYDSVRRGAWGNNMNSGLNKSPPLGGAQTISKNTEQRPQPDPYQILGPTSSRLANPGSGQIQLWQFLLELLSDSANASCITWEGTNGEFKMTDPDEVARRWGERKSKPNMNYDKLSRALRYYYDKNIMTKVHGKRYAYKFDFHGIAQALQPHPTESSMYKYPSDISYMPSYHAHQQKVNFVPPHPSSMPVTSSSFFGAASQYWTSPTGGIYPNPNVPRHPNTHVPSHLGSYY
Summary of the method: (§1)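 Binding signal is defined as a hexamer's read frequency for one factor over its frequency for the tag-only sample. To obtain reads, GST-fused human transcription factors were expressed in yeast, captured on glutathione beads, barcoded with DNA and pooled with that sample. Pools met 200 nmole of a 16-mer random double-stranded DNA library in Tris/NaCl/DTT/glycerol buffer for 30 min at room temperature before washing, 0.1% formaldehyde crosslinking, proximity ligation (BsaI/T4 ligase, 1 h, 37 °C), PCR and Illumina NextSeq500 sequencing.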

ELK1 = target: T2, ELK1 (Homo sapiens, UniProt P19419 1-428)
T2 sequence: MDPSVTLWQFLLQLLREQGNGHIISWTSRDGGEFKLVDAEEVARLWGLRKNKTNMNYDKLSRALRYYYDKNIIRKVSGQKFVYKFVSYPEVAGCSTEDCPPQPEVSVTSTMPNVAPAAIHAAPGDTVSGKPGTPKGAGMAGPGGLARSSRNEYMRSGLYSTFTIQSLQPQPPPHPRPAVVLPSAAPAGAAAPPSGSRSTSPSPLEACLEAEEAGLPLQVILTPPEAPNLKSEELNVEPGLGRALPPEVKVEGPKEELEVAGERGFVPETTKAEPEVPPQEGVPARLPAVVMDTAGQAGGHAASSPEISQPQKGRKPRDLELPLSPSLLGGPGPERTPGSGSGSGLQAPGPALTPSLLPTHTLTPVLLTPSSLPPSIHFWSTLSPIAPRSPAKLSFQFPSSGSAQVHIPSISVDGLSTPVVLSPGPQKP
Summary of the method: as §1

GABPA = target: T3, GABPA (Homo sapiens, UniProt Q06546 1-454)
T3 sequence: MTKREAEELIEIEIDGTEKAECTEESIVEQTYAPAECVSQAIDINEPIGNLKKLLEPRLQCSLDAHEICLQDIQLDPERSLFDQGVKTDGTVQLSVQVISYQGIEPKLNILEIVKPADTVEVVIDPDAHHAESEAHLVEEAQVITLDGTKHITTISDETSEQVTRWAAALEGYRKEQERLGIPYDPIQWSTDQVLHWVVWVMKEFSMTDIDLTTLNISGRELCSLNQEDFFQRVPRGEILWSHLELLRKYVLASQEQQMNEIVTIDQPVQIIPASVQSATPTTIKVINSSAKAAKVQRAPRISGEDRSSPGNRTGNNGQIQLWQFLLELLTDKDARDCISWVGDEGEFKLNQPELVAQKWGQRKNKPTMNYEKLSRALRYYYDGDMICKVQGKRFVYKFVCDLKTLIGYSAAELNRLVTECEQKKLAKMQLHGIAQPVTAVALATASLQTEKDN
Summary of the method: as §1

ERG = target: T4, ERG (Homo sapiens, UniProt P11308 1-479)
T4 sequence: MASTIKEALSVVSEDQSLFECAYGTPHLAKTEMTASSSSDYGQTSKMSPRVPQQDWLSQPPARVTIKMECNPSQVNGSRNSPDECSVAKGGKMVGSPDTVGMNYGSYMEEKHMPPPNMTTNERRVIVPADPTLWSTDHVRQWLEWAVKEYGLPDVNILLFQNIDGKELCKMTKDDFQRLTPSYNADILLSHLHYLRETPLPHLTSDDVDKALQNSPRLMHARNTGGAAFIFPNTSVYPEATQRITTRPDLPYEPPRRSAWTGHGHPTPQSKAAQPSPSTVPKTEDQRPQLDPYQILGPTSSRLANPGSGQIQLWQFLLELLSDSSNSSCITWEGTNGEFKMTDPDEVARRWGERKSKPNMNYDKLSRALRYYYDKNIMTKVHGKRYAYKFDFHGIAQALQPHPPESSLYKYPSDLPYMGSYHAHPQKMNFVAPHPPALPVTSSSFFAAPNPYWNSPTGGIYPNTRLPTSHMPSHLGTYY
Summary of the method: as §1

EHF = target: T5, EHF (Homo sapiens, UniProt Q9NZC4 1-300)
T5 sequence: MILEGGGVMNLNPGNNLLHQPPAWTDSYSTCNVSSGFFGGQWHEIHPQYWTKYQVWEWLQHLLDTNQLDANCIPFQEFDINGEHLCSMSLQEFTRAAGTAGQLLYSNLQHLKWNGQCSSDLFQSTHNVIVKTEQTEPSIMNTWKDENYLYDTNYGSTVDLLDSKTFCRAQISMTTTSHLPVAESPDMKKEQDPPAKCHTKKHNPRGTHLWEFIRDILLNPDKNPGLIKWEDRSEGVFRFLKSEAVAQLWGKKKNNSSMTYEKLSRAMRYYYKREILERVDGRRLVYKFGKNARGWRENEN
Summary of the method: as §1

SPI1 = SPI1 (Homo sapiens, UniProt P17947 1-270)
Summary of the method: as §1

ELK3 = target: T6, ELK3 (Homo sapiens, UniProt P41970 1-407)
T6 sequence: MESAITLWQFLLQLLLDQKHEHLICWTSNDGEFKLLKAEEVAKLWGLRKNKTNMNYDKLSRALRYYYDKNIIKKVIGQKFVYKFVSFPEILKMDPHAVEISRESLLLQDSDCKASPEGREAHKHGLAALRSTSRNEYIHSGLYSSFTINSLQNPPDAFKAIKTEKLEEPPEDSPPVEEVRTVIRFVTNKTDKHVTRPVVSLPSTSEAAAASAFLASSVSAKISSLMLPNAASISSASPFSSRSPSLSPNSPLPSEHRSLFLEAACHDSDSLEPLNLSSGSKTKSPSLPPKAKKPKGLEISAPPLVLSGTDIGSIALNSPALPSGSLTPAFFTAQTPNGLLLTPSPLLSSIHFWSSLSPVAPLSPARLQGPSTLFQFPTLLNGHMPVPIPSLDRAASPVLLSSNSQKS
Summary of the method: as §1

ELF1 = ELF1 (Homo sapiens, UniProt P32519 1-619)
Sequence of ELF1 (P32519 whole entry): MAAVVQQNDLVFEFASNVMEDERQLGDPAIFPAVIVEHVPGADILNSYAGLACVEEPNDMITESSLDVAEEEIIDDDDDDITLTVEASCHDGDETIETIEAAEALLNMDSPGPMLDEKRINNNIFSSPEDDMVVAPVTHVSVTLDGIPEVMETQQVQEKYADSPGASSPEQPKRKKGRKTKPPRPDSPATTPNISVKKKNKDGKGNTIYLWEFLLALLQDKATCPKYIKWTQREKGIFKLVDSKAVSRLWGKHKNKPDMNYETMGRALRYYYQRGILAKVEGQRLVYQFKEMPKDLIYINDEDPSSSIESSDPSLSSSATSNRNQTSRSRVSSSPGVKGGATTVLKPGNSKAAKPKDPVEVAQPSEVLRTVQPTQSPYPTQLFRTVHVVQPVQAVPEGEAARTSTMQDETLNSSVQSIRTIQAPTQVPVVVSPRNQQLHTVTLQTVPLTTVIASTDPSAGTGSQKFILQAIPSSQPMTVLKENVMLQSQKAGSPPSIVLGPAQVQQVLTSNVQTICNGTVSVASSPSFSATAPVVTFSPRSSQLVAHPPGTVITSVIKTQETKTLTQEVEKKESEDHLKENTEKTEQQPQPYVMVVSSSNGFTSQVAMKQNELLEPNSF
Summary of the method: as §1

SPIB = SPIB (Homo sapiens, UniProt Q01892 1-262)
Sequence of SPIB (Q01892 whole entry): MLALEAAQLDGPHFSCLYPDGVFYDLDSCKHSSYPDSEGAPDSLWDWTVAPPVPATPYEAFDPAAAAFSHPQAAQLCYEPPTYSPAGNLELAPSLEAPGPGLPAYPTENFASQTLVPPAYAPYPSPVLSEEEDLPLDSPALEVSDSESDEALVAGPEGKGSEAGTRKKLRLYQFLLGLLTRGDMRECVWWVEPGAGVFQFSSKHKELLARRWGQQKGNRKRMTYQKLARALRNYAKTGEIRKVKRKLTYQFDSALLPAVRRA
Summary of the method: as §1

Sequence	binding signal (FLI1)	binding signal (ELK1)	binding signal (GABPA)	binding signal (ERG)	binding signal (EHF)	binding signal (SPI1)	binding signal (ELK3)	binding signal (ELF1)	binding signal (SPIB)
GGCATT	1.08 fold enrichment (6-mer frequency, TF over GST control)	1.05 fold enrichment (6-mer frequency, TF over GST control)	1.04 fold enrichment (6-mer frequency, TF over GST control)	1.04 fold enrichment (6-mer frequency, TF over GST control)	1.01 fold enrichment (6-mer frequency, TF over GST control)	1.05 fold enrichment (6-mer frequency, TF over GST control)	1.14 fold enrichment (6-mer frequency, TF over GST control)		
GGTTCA	1.14 fold enrichment (6-mer frequency, TF over GST control)	1.04 fold enrichment (6-mer frequency, TF over GST control)	1.11 fold enrichment (6-mer frequency, TF over GST control)	1.03 fold enrichment (6-mer frequency, TF over GST control)		1.02 fold enrichment (6-mer frequency, TF over GST control)	1.03 fold enrichment (6-mer frequency, TF over GST control)	1.07 fold enrichment (6-mer frequency, TF over GST control)	1.04 fold enrichment (6-mer frequency, TF over GST control)
TAGGTC	1.06 fold enrichment (6-mer frequency, TF over GST control)	1.03 fold enrichment (6-mer frequency, TF over GST control)	1.1 fold enrichment (6-mer frequency, TF over GST control)	1.03 fold enrichment (6-mer frequency, TF over GST control)			1.08 fold enrichment (6-mer frequency, TF over GST control)	1.01 fold enrichment (6-mer frequency, TF over GST control)	1.01 fold enrichment (6-mer frequency, TF over GST control)
CGCCAA	1.03 fold enrichment (6-mer frequency, TF over GST control)	1.02 fold enrichment (6-mer frequency, TF over GST control)	1.03 fold enrichment (6-mer frequency, TF over GST control)		1.04 fold enrichment (6-mer frequency, TF over GST control)	1.04 fold enrichment (6-mer frequency, TF over GST control)	1.06 fold enrichment (6-mer frequency, TF over GST control)	1.08 fold enrichment (6-mer frequency, TF over GST control)	1.02 fold enrichment (6-mer frequency, TF over GST control)
GCCCAT	1.06 fold enrichment (6-mer frequency, TF over GST control)	1.05 fold enrichment (6-mer frequency, TF over GST control)	1.17 fold enrichment (6-mer frequency, TF over GST control)	1.04 fold enrichment (6-mer frequency, TF over GST control)		1.03 fold enrichment (6-mer frequency, TF over GST control)	1.04 fold enrichment (6-mer frequency, TF over GST control)	1.06 fold enrichment (6-mer frequency, TF over GST control)	1.04 fold enrichment (6-mer frequency, TF over GST control)
CGATCA	1.15 fold enrichment (6-mer frequency, TF over GST control)	1.13 fold enrichment (6-mer frequency, TF over GST control)	1.15 fold enrichment (6-mer frequency, TF over GST control)	1.07 fold enrichment (6-mer frequency, TF over GST control)		1.02 fold enrichment (6-mer frequency, TF over GST control)	1.23 fold enrichment (6-mer frequency, TF over GST control)	1.2 fold enrichment (6-mer frequency, TF over GST control)	1.06 fold enrichment (6-mer frequency, TF over GST control)
TAAAGC	1.03 fold enrichment (6-mer frequency, TF over GST control)	1.12 fold enrichment (6-mer frequency, TF over GST control)	1.11 fold enrichment (6-mer frequency, TF over GST control)		1.02 fold enrichment (6-mer frequency, TF over GST control)	1.05 fold enrichment (6-mer frequency, TF over GST control)	1.09 fold enrichment (6-mer frequency, TF over GST control)	1.05 fold enrichment (6-mer frequency, TF over GST control)	1.06 fold enrichment (6-mer frequency, TF over GST control)
CAGATT	1.07 fold enrichment (6-mer frequency, TF over GST control)	1.05 fold enrichment (6-mer frequency, TF over GST control)		1.06 fold enrichment (6-mer frequency, TF over GST control)	1.01 fold enrichment (6-mer frequency, TF over GST control)	1.03 fold enrichment (6-mer frequency, TF over GST control)	1.12 fold enrichment (6-mer frequency, TF over GST control)	1 fold enrichment (6-mer frequency, TF over GST control)	1.02 fold enrichment (6-mer frequency, TF over GST control)
AAGCGA	1.02 fold enrichment (6-mer frequency, TF over GST control)	1.02 fold enrichment (6-mer frequency, TF over GST control)		1.11 fold enrichment (6-mer frequency, TF over GST control)	1.19 fold enrichment (6-mer frequency, TF over GST control)	1.07 fold enrichment (6-mer frequency, TF over GST control)	1.07 fold enrichment (6-mer frequency, TF over GST control)	1.06 fold enrichment (6-mer frequency, TF over GST control)	1 fold enrichment (6-mer frequency, TF over GST control)
GTTTGG	1.07 fold enrichment (6-mer frequency, TF over GST control)	1.07 fold enrichment (6-mer frequency, TF over GST control)	1.04 fold enrichment (6-mer frequency, TF over GST control)			1.01 fold enrichment (6-mer frequency, TF over GST control)		1.05 fold enrichment (6-mer frequency, TF over GST control)	1.1 fold enrichment (6-mer frequency, TF over GST control)
CTCGTG	1.19 fold enrichment (6-mer frequency, TF over GST control)	1.09 fold enrichment (6-mer frequency, TF over GST control)	1.28 fold enrichment (6-mer frequency, TF over GST control)		1.07 fold enrichment (6-mer frequency, TF over GST control)		1.11 fold enrichment (6-mer frequency, TF over GST control)	1.16 fold enrichment (6-mer frequency, TF over GST control)	1.05 fold enrichment (6-mer frequency, TF over GST control)
TAACAG	1.06 fold enrichment (6-mer frequency, TF over GST control)	1.05 fold enrichment (6-mer frequency, TF over GST control)		1.01 fold enrichment (6-mer frequency, TF over GST control)	1.07 fold enrichment (6-mer frequency, TF over GST control)	1.11 fold enrichment (6-mer frequency, TF over GST control)	1.07 fold enrichment (6-mer frequency, TF over GST control)	1.09 fold enrichment (6-mer frequency, TF over GST control)	1.09 fold enrichment (6-mer frequency, TF over GST control)
TTGGGT	1.02 fold enrichment (6-mer frequency, TF over GST control)	1.13 fold enrichment (6-mer frequency, TF over GST control)	1.22 fold enrichment (6-mer frequency, TF over GST control)		1.04 fold enrichment (6-mer frequency, TF over GST control)	1.02 fold enrichment (6-mer frequency, TF over GST control)	1.16 fold enrichment (6-mer frequency, TF over GST control)	1.09 fold enrichment (6-mer frequency, TF over GST control)	1.05 fold enrichment (6-mer frequency, TF over GST control)
GGAACA	1.06 fold enrichment (6-mer frequency, TF over GST control)	1.09 fold enrichment (6-mer frequency, TF over GST control)		1.16 fold enrichment (6-mer frequency, TF over GST control)	1.12 fold enrichment (6-mer frequency, TF over GST control)	1.15 fold enrichment (6-mer frequency, TF over GST control)	1.12 fold enrichment (6-mer frequency, TF over GST control)	1.02 fold enrichment (6-mer frequency, TF over GST control)	1.18 fold enrichment (6-mer frequency, TF over GST control)
CCGGTC	1.17 fold enrichment (6-mer frequency, TF over GST control)	1.18 fold enrichment (6-mer frequency, TF over GST control)		1.3 fold enrichment (6-mer frequency, TF over GST control)	1.1 fold enrichment (6-mer frequency, TF over GST control)	1.01 fold enrichment (6-mer frequency, TF over GST control)	1.18 fold enrichment (6-mer frequency, TF over GST control)	1.14 fold enrichment (6-mer frequency, TF over GST control)	1.08 fold enrichment (6-mer frequency, TF over GST control)
